The results in this text go back to PubChem BioAssay AID2284087 (EPA ToxCast).

Active and inactive are the calls of the source. The calls were made as follows: active = hit-call score of the fitted dose curve at least 0.9, where 1 is the maximum; inactive = score below 0.9.

Chain of human Flt-1 (VEGFR1) (FLT1) Receptor Tyrosine Kinase, FLT1 (gene 2321) (P17948 whole entry, looked up): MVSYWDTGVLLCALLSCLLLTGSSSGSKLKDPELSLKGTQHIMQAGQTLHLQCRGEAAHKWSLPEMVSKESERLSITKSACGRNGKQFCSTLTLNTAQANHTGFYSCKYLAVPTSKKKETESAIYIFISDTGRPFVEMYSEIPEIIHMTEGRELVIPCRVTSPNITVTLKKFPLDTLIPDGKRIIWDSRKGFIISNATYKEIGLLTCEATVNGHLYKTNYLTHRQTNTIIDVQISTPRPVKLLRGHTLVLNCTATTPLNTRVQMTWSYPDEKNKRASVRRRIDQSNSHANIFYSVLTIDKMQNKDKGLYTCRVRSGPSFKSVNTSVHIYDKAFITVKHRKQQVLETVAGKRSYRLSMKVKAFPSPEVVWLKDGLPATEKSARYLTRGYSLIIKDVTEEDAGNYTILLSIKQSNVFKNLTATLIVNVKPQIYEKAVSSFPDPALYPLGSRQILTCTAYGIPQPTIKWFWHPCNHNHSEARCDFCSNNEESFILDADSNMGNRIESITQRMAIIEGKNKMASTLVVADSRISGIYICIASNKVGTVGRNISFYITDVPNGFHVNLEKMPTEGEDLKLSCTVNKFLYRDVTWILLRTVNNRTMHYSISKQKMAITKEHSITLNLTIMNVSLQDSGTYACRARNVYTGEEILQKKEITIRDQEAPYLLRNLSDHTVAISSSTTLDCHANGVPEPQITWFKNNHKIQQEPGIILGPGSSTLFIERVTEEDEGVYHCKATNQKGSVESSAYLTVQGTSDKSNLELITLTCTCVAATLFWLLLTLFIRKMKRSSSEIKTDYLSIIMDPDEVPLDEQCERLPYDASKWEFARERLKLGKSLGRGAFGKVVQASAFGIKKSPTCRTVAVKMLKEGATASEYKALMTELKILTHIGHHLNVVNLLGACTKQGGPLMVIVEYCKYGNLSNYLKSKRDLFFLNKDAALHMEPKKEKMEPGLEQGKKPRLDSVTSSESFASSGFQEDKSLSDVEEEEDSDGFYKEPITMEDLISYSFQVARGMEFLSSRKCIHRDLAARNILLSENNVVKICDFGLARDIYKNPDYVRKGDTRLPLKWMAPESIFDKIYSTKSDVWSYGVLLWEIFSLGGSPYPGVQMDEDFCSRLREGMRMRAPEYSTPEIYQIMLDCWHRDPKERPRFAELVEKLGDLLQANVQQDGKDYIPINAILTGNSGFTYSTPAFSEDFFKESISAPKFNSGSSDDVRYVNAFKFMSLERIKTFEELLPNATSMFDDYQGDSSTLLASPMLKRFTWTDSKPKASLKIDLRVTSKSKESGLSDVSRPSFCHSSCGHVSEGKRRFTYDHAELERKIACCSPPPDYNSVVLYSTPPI

In this assay the target is human Flt-1 (VEGFR1) (FLT1) Receptor Tyrosine Kinase, FLT1 (gene 2321) (UniProt P17948). As to the kind of experiment: ERF_FR_ENZ_hFLT1: Eurofins (ERF) Enzymatic Radiometric [Km ATP] KinaseProfiler LeadHunter Assay for human Flt-1 (VEGFR1) (FLT1) Receptor Tyrosine Kinase. Here is the method:
ERF_FR_ENZ_hFLT1 is a biochemical, single-readout assay that uses extracted gene-proteins in a cell-free assay. Measurements were taken 0.25 hour after chemical dosing in a 96-well plate. See Flt-1 (VEGFR1) Human RTK Kinase Enzymatic LANCE Assay [Km ATP], Cerep.ERF_FR_ENZ_hFLT1 is an assay component calculated from the ERF_FR_ENZ_hFLT1 assay. It is designed to measure enzyme activity using a type of enzyme reporter as detected by fluorescence intensity with LANCE technology.Data from the assay component ERF_FR_ENZ_hFLT1 was analyzed at the assay endpoint, ERF_FR_ENZ_hFLT1, in the positive analysis fitting direction relative to DMSO as the negative control and baseline of activity. Using a type of enzyme reporter, loss-of-signal activity can be used to understand changes in enzymatic activity as they relate to gene FLT1. To generalize the intended target to other relatable targets, this assay endpoint is annotated to the kinase intended target family, where the subfamily is receptor tyrosine kinase.
Flt1 (h) is incubated with 8 mM MOPS pH 7.0, 0.2 mM EDTA, 250 uM […], 10 mM MgAcetate and [g- 33P]-ATP (specific activity and concentration as required). The reaction is initiated by the addition of the Mg/ATP mix. After incubation for 40 minutes at room temperature, the reaction is stopped by the addition of phosphoric acid to a concentration of 0.5%. […]
In the case of `O=C(/C=C/c1ccc(O)cc1)CC(=O)/C=C/c1ccc(O)cc1`, the result was inactive.
